Source: PubChem BioAssay (National Center for Advancing Translational Sciences (NCATS))
NS1 inh: blocks influenza NS1 protein function; Potency, µM (series often up to 46.1 µM), for the others: at the top dose activity, positive = more growth; 0.4% of 270,000 active; calls by dose curve; also: potency is read from the fitted curve at half-maximal effect; actives are rising curves; nearly all actives have a fitted effect of over 50% in size
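Recovery from NS1-induced slow growth read by OD600 in budding yeast switched to galactose assay medium (pH 6.0, -URA) at 1:100 dilution. Compound 23 nl per well; the matching strain lacking NS1 serves as control.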
Shiga toxin inh: Shiga toxin inhibition; Vero cells, Shiga toxin protein synthesis inhibition reporter; inhibition, % at 38.7 µM; 9.2% of 290,000 active; AID 2315; in the data active = inhibition mostly above about 28%, no sharp cut-off; inactive = mostly below about 43%; also: 0% is about no effect
Pf growth 48h: inhibits P. falciparum growth in the first generation, 48 h. Potency, µM (titrated, usually from 28.7 µM), for inactives: at the top dose activity change, negative = inhibition, most hits filed as inhibitors. P. falciparum luciferase growth in erythrocytes, 48 h. AID 504832. 5.9% of 310,000 active; also: potency is read from the fitted curve at half-maximal effect; % is scaled to controls: 0 for no effect and ±100 for the full control effect
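Here the parasites carry a stable luciferase gene and grow inside erythrocytes in Albumax-based RPMI medium with compound for one erythrocytic cycle. Activity is scored as loss of luminescent signal.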
CHX counter: counter-screen hit for Shiga toxin inhibitors, cycloheximide; 12% of 300,000 active; cell reporter, cycloheximide protein synthesis inhibition counterscreen; max response, %; in the data active = max response mostly above about 13%, no sharp cut-off; inactive = mostly below about 14%; also: read at 38.3 µM for the half of the compounds with a filed dose; 0% is about no effect
SARS PLP yeast: inhibitors of SARS-CoV papain-like protease in yeast; S. cerevisiae expressing SARS-CoV PLpro, growth rescue; Potency, µM (top dose mostly 32.9 µM), without a hit: top-dose activity, positive = growth rescue, actives largely listed as activators; 0.19% of 330,000 active; AID 485353; calls by dose curve; also: potency is read from the fitted curve at half-maximal effect; 0% is about no effect; nearly all actives have a fitted effect of over 55% in size
Pf growth 96h: P. falciparum growth inhibition at 96 hour, primary screen for plastid delayed-death inhibitors; Potency, µM (doses to about 28.7 µM), for the others: at the top dose activity change, negative = inhibition, most hits filed as inhibitors; 6.9% of 320,000 active; P. falciparum luciferase reporter growth, 96 h; also: potency is read from the fitted curve at half-maximal effect; % is scaled to controls: 0 for no effect and ±100 for the full control effect
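Plates of compound plus infected erythrocytes (2% hematocrit, 0.05% parasitemia final) incubate 96 hours, 37 C, 5% CO2. Detection reagent added; reduced luminescence from the parasites' luciferase reporter flags inhibition.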
Active calls of the source: *; i = inactive; ? = inconclusive; . = not tested or not shown; [ ] = another dose, or the depositor's remark. The list is not random: actives were taken first. Their share in the collection is about 21%. Unless noted, calls follow the shape of the dose curve; as a rule, active = well fitted inhibition curve with a large enough effect; inconclusive = small, poorly fitted or top-dose-only effect, or another doubt; inactive = no such curve, though single readings can be large or run the other way.

SMILES	NS1 inh	Shiga toxin inh	Pf growth 48h	CHX counter	SARS PLP yeast	Pf growth 96h
Cc1nc(NCc2ccco2)c(C#N)c2c1COC(C)(C)C2	0%	-4	5%	-5	-1%	?
CCOc1ccc(S(=O)(=O)N2CCC(C(=O)NCC3CCCO3)CC2)cc1C (stereo unspecified)	-22%	22	10%	-7	1%	2.3µM*
N/C(=N\OC(=O)c1ccc(Br)cc1)c1ccccc1	-78%	144*	-58%	66*	-7%	i
CCCCc1nc2cc(C(=O)N3CCCCC3CCNC(C)=O)ccc2o1 (stereo unspecified)	1%	4	0%	2	24%	-7%
Cc1cccc(N2CCN(C(=O)c3cccs3)CC2)c1C	-54%	-9	-4%	-3	-7%	10µM*
CC(=O)Nc1cccc(/C(C)=N/NC(=O)c2ccc3c(c2)OCO3)c1	-2%	42	257%	26*	-2%	147%
O=S(=O)(c1ccccc1)N1CCN(C2CCN(Cc3ccccc3)CC2)CC1	-11%	-14	0.1µM*	1	4%	0%
CSc1nnc(N2C(=O)C(O)=C(C(=O)c3ccco3)C2c2ccc(F)cc2)s1 (stereo unspecified)	7%	21	11%	28*	0%	-20%
CCCCOc1ccc(OC(=O)c2cccnc2)cc1	-86%	4	?	3	-6%	-31%
COc1cc(NC(=O)n2ncc3cc(Cl)ccc32)cc(OC)c1	0%	60*	133%	43*	-3%	?
COc1cccc(C=N[C@@H](CO)[C@@H](O)c2ccc([N+](=O)[O-])cc2)c1O	-2%	-12	13%	-1	0%	34%
CCN1CCN(C(=O)C2CCC(=O)N(CCCN3CCCC3=O)C2)CC1 (stereo unspecified)	12%	-7	18%	-6	-1%	161%
O=C(NC(Cc1ccccc1)C(=O)O)/C(=C\c1ccco1)NC(=O)c1ccco1 (stereo unspecified)	4%	18	29%	19*	1%	-15%
Cc1ccc(N2C(=O)C3CCCN3C2=S)cc1C (stereo unspecified)	-3%	28	-23%	16*	1%	-28%
CCc1ccccc1NC(=O)CCC(=O)N1CCSc2ccccc21	7%	-3	-10%	1	-3%	4.1µM*
CCN1C(=O)[C@@H]2[C@@H](c3ccc(-c4ccc(Cl)c(Cl)c4)cc3)N3CCCC[C@@]3(C(=O)OC)[C@@H]2C1=O	.	.	0%	.	0%	?
CC1CCCN(C(=O)CNS(=O)(=O)c2cccs2)C1 (stereo unspecified)	6%	54	26%	27*	4%	?
CCc1c(C(=O)Nc2ccc(OC)cc2)[nH]c(C)c1C(C)=O	-49%	29*	?	21*	-7%	113%
Cc1ccc(C(C)C)c(OCC(=O)Nc2sc3c(c2C#N)CC(C)(C)NC3(C)C)c1	-6%	-12	?	-5	-2%	?
CCO[C@H]1OC(C(=O)N2CCCCCCC2)=C[C@@H](c2csc3ccccc23)[C@@H]1CCCO	-10%	17	15%	0	0%	?
O=C(Nc1ccc(F)cc1)c1ccc(Cn2cnnn2)cc1	.	32	9%	16*	3%	34%
COC(=O)c1ccc(CNCC(O)COc2ccc(-c3ccccc3)cc2)cc1 (stereo unspecified)	-6%	37	?	3	-1%	11%
COc1ccc(C(=O)CSc2ncn[nH]2)cc1OC	5%	14	16%	2	-3%	-1%
C[C@H]1CCCC(=O)CCCCCc2cc(O)cc(O)c2C(=O)O1	1%	-4	4.1µM*	-4	-4%	9.3µM*
O=S(=O)(c1ccc2c(c1)OCCO2)N1CCN(S(=O)(=O)c2ccccc2F)CC1	.	-4	.	1	.	.
SMILES	NS1 inh	Shiga toxin inh	Pf growth 48h	CHX counter	SARS PLP yeast	Pf growth 96h
Cn1c(=O)c2c(nc(NC(Cc3ccccc3)C(=O)O)n2Cc2ccccc2)n(C)c1=O (stereo unspecified)	11%	13	6.6µM*	10	-3%	54%
Cc1ccccc1OCCSc1nc2ncnc(N)c2[nH]1	-1%	-9	19%	11	0%	-20%
CC(C)(C)OC(=O)N1CCN(C(=O)[C@H](Cc2ccc(O)cc2)n2cc(CCO)nn2)CC1	0%	-14	35%	-3	0%	30%
CNC(=O)c1csc(-c2ccncc2)n1	-1%	-6	1%	10	4%	6%
O=C1Nc2cccnc2Sc2ccccc21	?	30	39%	3	0%	?
Cc1ccc(N(CC(=O)N/N=C/c2ccc(OC3CSC3)cc2)S(=O)(=O)c2ccccc2)cc1	13%	-4	?	-1	-3%	-1%
COCCNC(=O)C1CC(c2cccc(OC)c2)=NO1 (stereo unspecified)	4%	-24	17%	16	-3%	-20%
O=C(Nc1ccc(Oc2nnc(-c3ccccc3)c3ccccc23)cc1)c1ccccc1	16%	-6	10µM*	-2	21%	-7%
CS/C(N)=N/N=C/c1cc(C)ccc1O	-32%	61*	333%	38*	-3%	i
CCOC(=O)c1ccc(NC(=O)c2c(C)[nH]c(C(=O)OCC)c2C)cc1	-7%	-7	?	-2	1%	58%
Cc1ccc(NCCC(=O)c2cccc([N+](=O)[O-])c2)cc1	21%	19*	5%	29*	-29%	-2%
O=C(Nc1ccccc1)Nc1ccc(Br)c(Cl)c1	-32%	72*	?	42*	-18%	0%
COc1ccc(NC(=O)c2ccc(N(C)S(C)(=O)=O)cc2)cc1OC	0%	31	26%	13	3%	-2%
O=C(Nc1cccc2ncccc12)c1ccc(Cl)cc1	6%	-6	?	-3	0%	6.6µM*
CCCCN(CC)CCNC(=S)Nc1ccc2nc(N3CCN(C)CC3)cc(C)c2c1	-6%	-6	1.7µM*	-7	-3%	?
Cc1cccc(OCCN2C(=O)c3ccccc3C2=O)c1	-10%	89*	61%	49*	-3%	12%
CCN(CCn1cccn1)Cc1nc(-c2ccc(OC)cc2)no1	-4%	14	6%	4	0%	?
COc1ccc2ccccc2c1/C=N/NC(=O)c1ccccc1F	-16%	26	29%	11*	-5%	?
COc1ccc(-c2nc3ccccc3c(=O)n2CCN2CCOCC2)cc1	?	12	6%	2	-1%	?
O=C(O)c1ccc(CSc2ccccn2)cc1	1%	-4	1%	0	-1%	12%
COc1ccc(CCNC(=O)C/C(C)=N/NC(=O)C2CCCCC2)cc1OC	3%	2	-4%	1	4%	8.3µM*
CC(C)(C)c1ccc(S(=O)(=O)N2CCC(c3nc4ccc(Cl)cc4[nH]3)CC2)cc1	-2%	8	12µM*	7	-13%	-4%
Cc1ccc(NC(=O)c2cc(C)nc3ccccc23)cc1	-12%	-16	0%	2	-3%	?
c1ccc(C(Cc2nc(-c3ccccn3)no2)c2ccccc2)cc1	-63%	94*	?	56*	-19%	?
